Screens: PubChem BioAssay, several laboratories
In the library only some 2.6% were active in any assay of this set; here they are far more common.
PABP FP inh = PABP poly(A) RNA binding inhibitors, primary screen, biochemical, fluorescence polarization, uHTS; Polyadenylate-binding protein 1 (Homo sapiens), P11940; calls only at 35 µM; actives 1% (n = 290,000);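 also: calls also rest on retests at 20 µM and on dose response follow-up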
ABCB6 inh MLPCN = ABCB6 transporter inhibitors, primary screen, K562-ABCB6 cells, flow cytometry, MLPCN library | fluorescence ratio to DMSO, % at 10 µM | actives 0.19% (n = 360,000) | ATP-binding cassette sub-family B member 6 (Homo sapiens), Q9NP58 | K562-ABCB6 porphyrin accumulation, 1 h; stronger effect = lower value;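 active = fluorescence ratio to DMSO below 75%, the collection mean minus 3 SD; inconclusive = too few cells collected in the well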;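 also: signal is porphyrin accumulated inside mitochondria; 100% equals median channel fluorescence of DMSO control wells; lower ratio means ABCB6 inhibition with less porphyrin fluorescence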
PHOSPHO1 block = PubChem AID 1565 | Phosphoethanolamine/phosphocholine phosphatase (Homo sapiens), Q8TCT1 | recombinant PHOSPHO1, absorbance phosphatase assay | inhibition, % at 13.3 µM | actives 1.1% (n = 290,000); in the data active = inhibition above about 60%
AI-2 QS mod = Vibrio harveyi AI-2 quorum sensing modulators, primary screen, JMH597 strain, luminescence/OD600 ratio | Vibrio harveyi JMH597 AI-2 luminescence/OD600 ratio, 9 h; stronger effect = lower value; strain lacks LuxN and CqsS sensors; 0 = neutral-control median | activity change, % at 7.5 µM | AID 2094, 2009 | actives 0.4% (n = 300,000); in the data active = activity change below about -75%, passing the limit was not always enough; inconclusive = no clear call, values can overlap the other calls;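 also: luminescence divided by OD600 gain over 9 h not by final OD600 alone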
PABP1 MLLE inh = inhibitors of PABP1 MLLE–PAM2 peptide binding, primary screen, biochemical, fluorescence polarization, FITC-PAM2, GST-MLLE | AID 588489, 2011 | actives 0.36% (n = 360,000) | Polyadenylate-binding protein 1 (Homo sapiens), P11940 | inhibition, % at 20 µM; in the data active = inhibition above about 35%, passing the limit was not always enough;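 also: plate controls were DMSO wells with GST-MLLE for no effect and wells lacking GST-MLLE protein for full effect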
eIF4H inh = human eIF4H binding inhibitors, primary screen, translation initiation inhibitor project, biochemical, uHTS, fluorescence polarization. eIF4H fluorescence polarization binding assay. inhibition, % at 35 µM. AID 2012, 2009. Eukaryotic translation initiation factor 4H (Homo sapiens), Q15056. actives 0.94% (n = 290,000);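 also: calls also rest on retests at 20 µM and on dose response follow-up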
* marks the source's active call; other numbers are inactive results; i = inactive; ? = inconclusive; . = no result given; + = active, no number. Unless noted, no rule for the calls is given here.

SMILES	PABP FP inh	ABCB6 inh MLPCN	PHOSPHO1 block	AI-2 QS mod	PABP1 MLLE inh	eIF4H inh
O=C(Nc1ccc(S(=O)(=O)Nc2nccs2)cc1)c1cc(-c2ccccc2)nc2ccccc12	i	98	1	10	8	10
FC(F)(F)c1cccc(Cc2noc(CN3CCCCC3c3ccccn3)n2)c1 (centres undefined)	i	94	46	14	-2	-10
Nc1nc2c(s1)CCc1c-2cnn1-c1ccccc1	i	124	106*	58	-22	0
COc1ccc(CNC(=S)Nc2cccc(C)c2)cc1	i	93	0	-51	-7	4
C=CCn1c(-c2ccco2)n[nH]c1=S	i	102	-101	26	-23	0
CCOc1ccccc1-c1nc(-c2cc3ccccc3nc2OC)no1	i	99	-47	12	-20	54*
COc1cc(CNCCCN2CCOCC2)c(Br)cc1OCC(=O)Nc1ccccc1C	i	96	23	-13	13	-5
COc1ccc(Cl)cc1Nc1nc(-c2sc(NC(=O)C(C)(C)C)nc2C)cs1	i	99	101*	30	-1	-18
CCN1/C(=C/C(C)=C/c2sc3ccccc3[n+]2CC)Sc2ccccc21	i	i	44	-170*	-145	12
CCOC(=O)c1c(-c2ccsc2)csc1N	i	117	92*	14	24	-22
CCOc1cc(/C=N\n2nnnc2N)ccc1O	i	97	24	1	4	-1
Cn1sccc1=O	.	93	.	.	37*	.
CC(=O)NC(c1cccc(F)c1)c1nc(-c2csc3ccccc23)cs1 (centres undefined)	.	106	.	.	4	.
CCn1c(C)c2c([n+]1CC)CC(C)(C)CC2=O	i	97	91*	7	-121	4
COc1ccccc1-n1cc(C(=O)NCC(=O)N2CCN(c3ccccc3)CC2)c2ccccc2c1=O	i	98	63*	0	3	-9
Cc1ccc(C)c(NCCCCC(=O)O)c1	.	100	.	.	-12	.
C=CCn1c(SCc2nc3ccccc3[nH]2)nnc1-c1ccccn1	i	95	35	23	-7	4
Cn1c(SCC(=O)Nc2ccc(N3CCOCC3)cc2)nnc1-c1ccccc1	i	103	5	18	0	-5
O=C(NC1CCCCC1)C(c1cc2ccccc2o1)N1CCOCC1 (centres undefined)	.	91	.	.	-16	.
COc1ccccc1NC(=O)C1=C(C)NC(=O)NC1c1cc(C)cs1 (centres undefined)	+	104	3	18	-3	1
OCc1ccccc1-c1ccc2nccn2c1	.	95	.	.	-14	.
O=C(OCn1ncc(Br)c(Br)c1=O)c1ccc(F)cc1	i	83	13	-81*	-11	-1
O=C(/C=C/c1ccco1)Nc1cc(Cl)ccc1C(=O)O	+	98	-5	-4	0	89*
O=S(=O)(Cc1ccccc1)N=Nc1c(O)[nH]c2ccc(Br)cc12	i	102	65*	41	22	-10
Cc1sc(/N=C/c2c(O)ccc3ccccc23)c(C#N)c1C	i	.	43	9	.	5
SMILES	PABP FP inh	ABCB6 inh MLPCN	PHOSPHO1 block	AI-2 QS mod	PABP1 MLLE inh	eIF4H inh
O=C1OCC2OC(O)C(O)C(O)C2OC(=O)c2cc(O)c(O)c(O)c2-c2c(O)c(O)c3oc(=O)c4c(c(O)c(O)c5oc(=O)c2c3c54)-c2c1cc(O)c(O)c2O (centres undefined)	+	.	31	.	.	83*
COc1ccc(OCc2nn3c(Cn4cnc5ccccc54)nnc3s2)cc1	i	93	81*	9	31	2
COC(=O)c1ccc2nc(-c3ccc(C#N)cc3)c(Cc3cccc(Cl)c3)n2c1	.	130	.	.	.	.
O=c1cc(CSc2nc3ccccc3c(=O)[nH]2)c2ccc(O)cc2o1	i	99	60*	14	8	30
Cc1cccc(NC(=O)CN2C(=O)S/C(=C\c3ccc(-c4cccc(C(=O)O)c4C)o3)C2=O)c1	i	.	53	36	.	92*
Cc1ccc(F)c(S(=O)(=O)NC(=O)C2(C)CCN2C(=O)Cc2ccc(C(C)(C)C)cc2)c1 (centres undefined)	.	99	.	.	-12	.
